The nature of assay [1]: qHTS assay to identify small molecule agonists of the estrogen receptor alpha (ER-alpha) signaling pathway in the presence of an antagonist - cell viability counter screen (AID 1259386).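 Note: cells exposed to compounds for 22 h at 37 °C before the viability read; nearly all actives have a fitted effect of over 30% in size.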 Note: potency is the fitted concentration of half-maximal effect. The essentials:
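The test measures whether compounds kill ER-alpha reporter cells (VM7Luc4E2) under antagonist co-treatment (ICI-182,780, 10.0nM). Fluorescence from CellTiter-Fluor is read after a 22hr exposure.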
(Quantitative high-throughput screening tests each substance at several concentrations.)

Assay [2] addresses Progesterone receptor (Homo sapiens) (UniProt P06401). Nature of the assay: qHTS assay to identify small molecule agonists of the progesterone receptor (PR) signaling pathway (AID 1346784; calls by dose curve; note: nearly all actives have a fitted effect of over 30% in size; note: potency is the fitted concentration of half-maximal effect). The essentials:
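Reporter assay, GripTite PR-UAS-bla HEK 293T cells: 16 hr exposure to DMSO-dissolved compounds at 37C, 5% CO2, in steroid-depleted (2% charcoal-stripped FBS) medium; beta-lactamase measured by FRET fluorescence.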

Assay [3] shares this target. Nature of the assay: qHTS assay to identify small molecule antagonists of the progesterone receptor (PR) signaling pathway (AID 1346795; active = well fitted inhibition curve with a large enough effect in the signal ratio in the repeat runs, not every such curve was filed as active; the % refers to the signal ratio). The method, boiled down: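 Stimulus R5020 at 1 nM final; cells HEK293T PR-UAS-bla; medium with 2% charcoal-stripped FBS; compound exposure 16 hr at 37C, 5% CO2; detection by FRET beta-lactamase substrate, 2 hr, room temperature.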

A short description of assay [4]: qHTS assay to identify small molecule antagonists of the progesterone receptor (PR) signaling pathway - cell viability counter screen (AID 1346798). Note: series mostly up to about 92 µM; nearly all actives have a fitted effect of over 50% in size. The essentials:
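In the same plates used for the beta-lactamase readout, cell viability of compound- and R5020-treated PR-UAS-bla HEK293T cells (16 hr, 37C) was assessed by CellTiter-Glo luminescence.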

A short description of assay [5]: qHTS assay to identify small molecule agonists of the progesterone receptor (PR) signaling pathway - cell viability counter screen (AID 1346799; calls by dose curve; note: nearly all actives have a fitted effect of over 45% in size; note: potency is the fitted concentration of half-maximal effect). The essentials:
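Multiplexed viability read: CellTiter-Glo luminescence, 30 min RT, following LiveBLAzer FRET measurement on PR-UAS-bla HEK293T cells exposed to compounds 16 hr.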

Assay [6] in a line: qHTS assay to identify small molecule antagonists of the TGF-beta/Smad signaling pathway - cell viability counter screen (AID 1346824). Note: nearly all actives have a fitted effect of over 50% in size. The method, boiled down:
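SBE-bla HEK 293T cells, incubated overnight, then compound plus 0.25 ng/mL TGF-beta1 (stock added) for 5 hr at 37 C. Viability was read in the same wells by CellTiter-Glo luminescence after 30 min at room temperature.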

Assay [7] can be described thus: qHTS assay to identify small molecule agonists of the TGF-beta/Smad signaling pathway (AID 1346859; active = well fitted activation curve with a large enough effect in the signal ratio in the repeat runs, not every such curve was filed as active; the % refers to the signal ratio; note: series mostly up to about 77 µM). The method, boiled down:
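Screening used HEK 293T SBE-bla cells at 4,000/well. Test agents: 5 hr, 37 C. Detection: FRET substrate, 2 hr RT, then excitation 405 nm with emissions at 460 and 530 nm.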

The target of assay [8] is Thyrotropin-releasing hormone receptor (Homo sapiens) (UniProt P34981). Nature of the assay: qHTS assay to identify small molecule antagonists of the thyrotropin-releasing hormone receptor (TRHR) signaling pathway (AID 1346877; active = well fitted inhibition curve with a large enough effect in the repeat runs, not every such curve was filed as active; note: series mostly up to about 51 µM). The essentials:
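Overnight-plated (18 h, 37 °C) HEK293 cells expressing TRHR were dye-loaded 2 h, treated with compound, then stimulated with TRH at 1 nM final. Fluorescence intensity was captured every second for 3 min.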

The target is the same in assay [9]. Nature of the assay: qHTS assay to identify small molecule agonists of the thyrotropin-releasing hormone receptor (TRHR) signaling pathway (AID 1346891; calls by dose curve; note: series mostly up to about 58 µM). The method, boiled down:
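Readout was intracellular calcium fluorescence in TRHR-Hek293 cells. Cells were incubated 18 h, dye-loaded 2 h at 37 °C, and treated with compound in agonist mode.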

A short description of assay [10]: qHTS assay to identify small molecule agonists of the TGF-beta/Smad signaling pathway - cell viability counter screen (AID 1346829). Note: nearly all actives have a fitted effect of over 45% in size. Note: potency is the fitted concentration of half-maximal effect. The method, boiled down: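 Here the cytotoxicity of library compounds is measured in SBE-bla HEK 293T cells treated for 5 hr, using CellTiter-Glo added to wells already read for the beta-lactamase reporter.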

Inconclusive results are not listed. More than one record can exist for a structure, and the calls need not agree. The source made the active and inactive calls. Unless noted, calls come from the whole dose curve; as a rule, active = well fitted curve in the direction sought with a large enough effect in the repeat runs; inconclusive = weak or mixed curves; inactive = no such curve, though single readings can be large; an effect the other way counts as inactive or inconclusive. Residues, ends and D or L forms follow the SMILES beside them.

Sequence of Progesterone receptor (Homo sapiens) (P06401 whole entry, looked up): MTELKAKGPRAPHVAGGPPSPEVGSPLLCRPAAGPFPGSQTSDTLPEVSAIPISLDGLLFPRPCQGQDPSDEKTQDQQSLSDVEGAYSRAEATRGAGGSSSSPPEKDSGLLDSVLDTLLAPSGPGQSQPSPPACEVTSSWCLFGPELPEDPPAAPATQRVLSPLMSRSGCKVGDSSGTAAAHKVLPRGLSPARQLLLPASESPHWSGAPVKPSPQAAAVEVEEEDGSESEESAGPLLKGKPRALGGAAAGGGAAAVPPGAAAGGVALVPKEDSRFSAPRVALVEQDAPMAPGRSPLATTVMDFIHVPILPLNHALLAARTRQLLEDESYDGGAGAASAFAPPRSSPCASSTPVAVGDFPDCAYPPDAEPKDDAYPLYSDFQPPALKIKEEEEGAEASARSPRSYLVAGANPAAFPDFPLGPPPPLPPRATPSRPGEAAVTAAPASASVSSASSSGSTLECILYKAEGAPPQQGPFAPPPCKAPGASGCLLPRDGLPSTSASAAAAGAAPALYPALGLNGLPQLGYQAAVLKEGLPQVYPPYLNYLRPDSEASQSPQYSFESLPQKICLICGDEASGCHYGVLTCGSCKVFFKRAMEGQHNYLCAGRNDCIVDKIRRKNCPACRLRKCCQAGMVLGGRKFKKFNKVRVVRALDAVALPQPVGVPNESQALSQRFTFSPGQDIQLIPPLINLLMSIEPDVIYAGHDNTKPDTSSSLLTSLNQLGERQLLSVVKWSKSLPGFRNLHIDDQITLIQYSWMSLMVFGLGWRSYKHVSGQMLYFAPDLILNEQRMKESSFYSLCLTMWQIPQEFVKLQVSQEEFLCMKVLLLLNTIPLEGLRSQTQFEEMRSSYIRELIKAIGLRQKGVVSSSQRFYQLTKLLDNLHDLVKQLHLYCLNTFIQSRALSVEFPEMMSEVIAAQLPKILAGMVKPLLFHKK
Sequence of Thyrotropin-releasing hormone receptor (Homo sapiens) (P34981 whole entry, looked up): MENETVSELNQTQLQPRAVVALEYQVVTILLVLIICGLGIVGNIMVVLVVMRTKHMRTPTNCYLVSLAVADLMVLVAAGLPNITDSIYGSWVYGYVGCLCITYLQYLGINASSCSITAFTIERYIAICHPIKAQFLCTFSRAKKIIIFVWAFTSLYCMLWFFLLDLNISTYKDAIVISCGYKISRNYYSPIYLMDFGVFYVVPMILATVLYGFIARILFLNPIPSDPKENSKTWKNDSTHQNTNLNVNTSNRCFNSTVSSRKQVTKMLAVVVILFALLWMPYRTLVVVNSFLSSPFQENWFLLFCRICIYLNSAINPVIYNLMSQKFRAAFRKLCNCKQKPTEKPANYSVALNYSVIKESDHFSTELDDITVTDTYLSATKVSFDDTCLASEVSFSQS

As to `CC(C)(Oc1ccc(C2CC2(Cl)Cl)cc1)C(=O)O` (stereo not given), the Potency entry in assay [1], in [2], in assay [4] and in [5] was “inactive” each time. Further, the molecule was called inactive in [3], in assay [6] and in [7].
In the case of `Cn1c(=O)c2[nH]cnc2n(C)c1=O`, the Potency entry in assay [1], in [2], in [4] and in [5] was “inactive” throughout. Besides, the result in assay [3], in assay [6], in [7], in assay [8] and in assay [9] was inactive.
For `O=C(c1ccccc1)C(O)c1ccccc1` (stereo not given), the Potency result in assay [1], in [2], in assay [4] and in assay [5] was “inactive” throughout. For the same molecule, the result in [3], in [6], in assay [7], in assay [8] and in assay [9] was inactive.
In the case of `O=C1NC(=O)c2ccccc21`, the Potency entry in assay [1], in assay [2], in assay [4] and in assay [5] was “inactive” throughout. Also, the molecule was called inactive in [3], in [6] and in assay [7].
`O=S(=O)(O)NC1CCCCC1`: the Potency entry in [1], in [4] and in assay [5] was “inactive” each time. Moreover, in [2], the Potency is 4.12 µM (active) and inactive. The result in assay [3], in [6] and in [7] was inactive.
`NC(=O)NC1NC(=O)NC1=O` (stereo not given): the Potency result in [1], in assay [2], in assay [4] and in assay [5] was “inactive” each time. Also, the molecule was called inactive in [3], in assay [6], in assay [7], in assay [8] and in assay [9].
With `O=NO`, the Potency result in [1], in [4] and in [5] was “inactive” throughout. For the same molecule, the molecule was called inactive in [6] and in assay [7].
`C/C=C/c1ccc(OC)cc1`: the Potency entry in assay [1], in assay [2], in assay [4] and in assay [5] was “inactive” in each case. For the same molecule, the molecule was called inactive in assay [3], in assay [6], in [7], in assay [8] and in [9].
On to `CCCCC(CC)COC(=O)/C=C/c1ccc(OC)cc1` (stereo not given), for which the Potency result in [1], in [2], in assay [4], in assay [5] and in assay [10] was “inactive” throughout. In addition, the call in assay [6], in [7], in assay [8] and in assay [9] was inactive.
Consider `CCCN(CCC)S(=O)(=O)c1ccc(C(=O)O)cc1`, for which the Potency entry in assay [1], in assay [2], in assay [4] and in assay [5] was “inactive” each time. Besides, the result in [3], in assay [6], in assay [7], in assay [8] and in assay [9] was inactive.
As to `O=C(O)CCC(=O)O`, the Potency result in assay [1], in [2], in assay [4] and in assay [5] was “inactive” in each case. In addition, the molecule was classed as inactive in assay [3], in assay [6], in assay [7], in assay [8] and in assay [9].
Consider `CCCC(CCC)C(=O)O`, for which the Potency result in [1], in assay [2], in assay [4] and in assay [5] was “inactive” throughout. Also, the molecule was called inactive in assay [3], in [6], in assay [7], in assay [8] and in [9].
Consider `CCCCOC(=O)CC(CC(=O)OCCCC)(OC(C)=O)C(=O)OCCCC`, for which the Potency result in assay [1], in assay [2], in [4] and in assay [5] was “inactive” in each case. Besides, the outcome in assay [3], in assay [6], in assay [7], in assay [8] and in [9] was inactive.
As to `O=C(O)CCCCC(=O)O`, the Potency result in assay [1], in assay [2], in [4] and in assay [5] was “inactive” in each case. Further, the molecule was classed as inactive in assay [3], in [6], in assay [7], in [8] and in assay [9].
On to `NS(=O)(=O)c1cc(C(=O)O)c(NCc2ccco2)cc1Cl`, for which the Potency entry in assay [1], in assay [2], in assay [4] and in [5] was “inactive” each time. Further, the call in [3], in assay [6], in assay [7], in [8] and in assay [9] was inactive.
For the molecule `C[C@]12C=CC(=O)C=C1CC[C@@H]1[C@@H]2[C@@H](O)C[C@@]2(C)[C@H]1CC[C@]2(O)C(=O)CO`, the Potency result in assay [1], in assay [4], in assay [5] and in [10] was “inactive” each time. In addition, the molecule was classed as inactive in [6] and in assay [7].
For the molecule `COC(=O)[C@H](Cc1ccccc1)NC(=O)[C@@H](N)CC(=O)O` (H-Asp-Phe-OMe), the Potency result in assay [1], in assay [2], in [4] and in [5] was “inactive” in each case. In addition, the outcome in assay [3], in [6], in [7], in [8] and in assay [9] was inactive.
With `c1ccc2[nH]ccc2c1`, the Potency is 60.1 µM (active) and inactive in assay [1]; 26.9 µM (active) and inactive in assay [5]; 42.9 µM (active) and inactive in assay [10]. Moreover, the call in assay [6], in assay [7], in assay [8] and in assay [9] was inactive.
Regarding `O=C(O)CS`, the Potency result in assay [1], in [4], in [5] and in assay [10] was “inactive” throughout. The molecule was classed as inactive in assay [6], in assay [7], in [8] and in [9].

The values are drawn from PubChem BioAssay (Tox21).
